The text below walks through data of PubChem BioAssay.

Active and inactive are the calls of the source.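 The calls were made as follows, unless noted: active = fluorescence slope higher than the sample average by over 3 SD (cut at about -0.22 in these data, passing the limit was not always enough); inactive = the rest.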

A short description of experiment [1]: inhibitors of TNFa-induced NFkB p65 translocation, primary screen, imaging, HUVEC, MLSMR starter and 10KST1 sets (AID 438;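 active = inhibition above 20% together with a positive visual image hit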;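 also: compound added about 3h40 before a 20 min TNFalpha stimulation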;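 as to inhibition: signal is the nuclear over cytoplasmic p65 intensity ratio per well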). The conditions noted are these: HUVEC TNFa-induced p65 nuclear translocation; cell count: measured here: nuclei count (cytotoxicity indicator), at 2.08 µM; inhibition: at 2 µM, stronger effect = higher value, 0% TNFa-plus-vehicle, 100% no-TNFa wells.

A short description of experiment [2]: inhibitors of mutant huntingtin aggregation, primary screen, imaging, exon1htt(103Q)mCFP cells, high-content imaging (AID 483;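 active = visual image review flags a hit and inhibition of aggregation exceeds 20%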;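 also: compound exposure lasted 3 days before fixation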;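 as to nuclei count: percent of the per-plate median nuclei count of sample wells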). The conditions noted are these: exon1htt(103Q)mCFP cell line, aggregate imaging, at 2 µM; inhibition of aggregation: stronger effect = higher value; nuclei count: measured here: cell count, toxicity.
The nature of experiment [3]: inhibitors of E-selectin induction by TNFa, primary screen, imaging, HUVEC, immunofluorescence, MLSMR starter and 10KST1 sets (AID 487;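 active = visually confirmed hit in the image check and inhibition above 20%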;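 as to inhibition: signal is fraction of cell area covered by stained E-selectin grains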;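 as to nuclei count: 100% = median nuclei count of all wells on the same plate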). The conditions noted are these: HUVEC TNFalpha-induced E-selectin immunofluorescence imaging, at 2 µM; inhibition: stronger effect = higher value; nuclei count: measured here: cell number, toxicity.
The target of experiment [4] is Voltage-gated potassium channel subunit beta-2 (Rattus norvegicus) (UniProt P62483). Briefly: KvBeta enzyme negative modulators, primary screen, biochemical, NADPH fluorescence (AID 622).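 Also: slope of raw intensity against log time taken from 70 to 1610 s.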 The conditions noted are these: recombinant KvBeta, 4-cyanobenzaldehyde reduction, at 10 µM, stronger effect = higher value.
Chain of Voltage-gated potassium channel subunit beta-2 (Rattus norvegicus) (P62483 whole entry, looked up): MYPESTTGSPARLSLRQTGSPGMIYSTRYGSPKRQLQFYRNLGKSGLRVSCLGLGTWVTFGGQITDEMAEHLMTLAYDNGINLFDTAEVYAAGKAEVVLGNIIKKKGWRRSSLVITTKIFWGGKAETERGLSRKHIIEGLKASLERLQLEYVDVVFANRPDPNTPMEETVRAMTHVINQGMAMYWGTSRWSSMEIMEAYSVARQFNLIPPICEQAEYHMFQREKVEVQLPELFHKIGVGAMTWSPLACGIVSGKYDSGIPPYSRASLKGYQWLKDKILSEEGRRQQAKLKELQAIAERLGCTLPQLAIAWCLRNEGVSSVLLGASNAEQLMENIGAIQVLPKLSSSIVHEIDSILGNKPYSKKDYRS
Experiment [5] has the same target. Briefly: KvBeta positive modulators, primary screen, biochemical, NADPH fluorescence (AID 623;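 active = NADPH fluorescence slope more negative than the mean of all samples by about 3 SD, 99.7% confidence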;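 also: fluorescence intensity change per second fitted from 20 to 320 s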). The conditions noted are these: Recombinant KvBeta, NADPH fluorescence decrease slope, 10 min; at 10 µM; stronger effect = lower value.
In experiment [6] the target is Alpha-2C adrenergic receptor (Homo sapiens) (UniProt P18825). Briefly: modulators of alpha2C/GIRK thallium flux, primary screen, cell-based, HEK293 alpha2C/GIRK1/2 (AID 624;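 active = fluorescence slope after compound addition differing from the mean of all screened samples at 99.7% confidence, in either direction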;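 also: slope of fluorescence ratio to pre-addition baseline per second over 15 to 24 s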). The conditions noted are these: thallium flux BTC fluorescence, at 10 µM, actives lie on both sides.
Chain of Alpha-2C adrenergic receptor (Homo sapiens) (P18825 whole entry, looked up): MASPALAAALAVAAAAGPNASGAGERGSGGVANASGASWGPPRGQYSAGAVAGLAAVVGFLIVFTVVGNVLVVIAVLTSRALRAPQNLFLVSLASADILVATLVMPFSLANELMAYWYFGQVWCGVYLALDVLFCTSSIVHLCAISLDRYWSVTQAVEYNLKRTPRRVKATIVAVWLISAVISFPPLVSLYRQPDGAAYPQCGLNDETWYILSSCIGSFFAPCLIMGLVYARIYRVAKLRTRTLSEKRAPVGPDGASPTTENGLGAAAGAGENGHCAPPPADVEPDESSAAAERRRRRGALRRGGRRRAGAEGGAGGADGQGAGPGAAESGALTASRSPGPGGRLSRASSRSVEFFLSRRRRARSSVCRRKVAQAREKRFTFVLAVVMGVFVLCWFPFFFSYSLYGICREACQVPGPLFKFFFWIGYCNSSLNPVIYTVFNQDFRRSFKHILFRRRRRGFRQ
Experiment [7] is described as follows: inhibitors of Sendai virus-induced IRF3 signaling, primary screen, TLR/RLR signaling modifier project, cell-based, Sendai virus stimulus, luciferase, 10K MLSCN set (AID 602276;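 active = inhibition at or above 50% at 10 µM; inactive = inhibition below 50%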;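 also: firefly luciferase from ISG56 promoter only with Renilla not read in this screen; 0% = Sendai virus plus DMSO and 100% = medium plus DMSO without virus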). The conditions noted are these: HEK293 RL24 IRF3 luciferase reporter, at 10 µM, stronger effect = higher value.
Experiment [8] is described as follows: inhibitors of poly I:C-induced TLR3 signaling, primary screen, cell-based, poly I:C stimulus, luciferase, 10K MLSCN set (AID 602277;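 active = inhibition of the reporter signal at or above 50%; inactive = inhibition below 50%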). The conditions noted are these: HEK293-TLR3 RL24 IRF3 luciferase reporter, at 10 µM, stronger effect = higher value.

With `CCC(=O)N(CCCN(C)C)c1nc(-c2cc(OC)ccc2OC)cs1`, the cell count in experiment [1] was 392. The inhibition was 7.8% (inactive) in experiment [1], -14.7% (inactive) in experiment [3], 19.4% (inactive) in experiment [7] and 27% (inactive) in experiment [8]. For the same compound, the inhibition of aggregation in experiment [2] is -4.4% (inactive). Moreover, the nuclei count worked out at 106% in experiment [2] and 116% in experiment [3]. The fluorescence slope in experiment [4] is -0.623 (inactive). Also, the NADPH fluorescence slope in experiment [5] is -6.2e-05 (inactive). The slope in experiment [6] was 0.00293 (inactive).

As to `Nc1ncnc(Nc2ccccc2C(F)(F)F)n1`, in experiment [1], the cell count is 382. The inhibition in experiment [1] was -3.3% (inactive); in experiment [3] it was -8% (inactive); in experiment [7] it was -28.4% (inactive); in experiment [8], -11.7% (inactive). Further, in experiment [2], the inhibition of aggregation was -11.5% (inactive). The figures for the nuclei count in experiment [2] and in experiment [3] were 100% and 107%, respectively. Besides, the fluorescence slope in experiment [4] was -0.487 (inactive). For the same compound, in experiment [5], the NADPH fluorescence slope was 4.7e-05 (inactive). Moreover, the slope in experiment [6] is 0.00593 (inactive).

For `O=C(c1ccc(Br)o1)N(c1ccc(Br)cc1)C1C=CS(=O)(=O)C1` (centres undefined), the cell count in experiment [1] was found to be 553. Besides, the inhibition in experiment [1] is -21.1% (inactive); in experiment [3], -74.4% (inactive); in experiment [7] it was -8.65% (inactive); in experiment [8], -3.46% (inactive). In addition, the inhibition of aggregation in experiment [2] was 4.2% (inactive). Besides, the nuclei count in experiment [2] came out at 108%; in experiment [3], 121%. Further, the fluorescence slope in experiment [4] was -0.377 (inactive). For the same compound, the NADPH fluorescence slope in experiment [5] is 3.2e-05 (inactive). In experiment [6], the slope was 0.00592 (inactive).

In the case of `N#Cc1cnc(SCCc2ccccc2)nc1N`, in experiment [1], the cell count is 630. Moreover, the inhibition was -13.1% (inactive) in experiment [1], -14.8% (inactive) in experiment [3], -34% (inactive) in experiment [7] and -61.8% (inactive) in experiment [8]. In addition, the inhibition of aggregation in experiment [2] is -5.2% (inactive). The nuclei count in experiment [2] is 93.9%; in experiment [3], 108%. The fluorescence slope in experiment [4] was -0.291 (inactive). Also, the NADPH fluorescence slope in experiment [5] is -5.5e-05 (inactive). Further, the slope in experiment [6] is 0.00492 (inactive).

For the compound `Cc1[nH]c2ccccc2c(=O)c1CN1CCCCC1`, the cell count in experiment [1] was found to be 400. For the same compound, the inhibition was 2.1% (inactive) in experiment [1], -47.3% (inactive) in experiment [3], 6.83% (inactive) in experiment [7] and 36.8% (inactive) in experiment [8]. Moreover, in experiment [2], the inhibition of aggregation is -1.5% (inactive). Further, the nuclei count in experiment [2] is 111%; in experiment [3], 119%. Further, the fluorescence slope in experiment [4] was -0.453 (inactive). Also, the NADPH fluorescence slope in experiment [5] was -5.7e-05 (inactive). The slope in experiment [6] was 0.00287 (inactive).

In the case of `COc1ccc(CN(C(=O)c2cccs2)c2nccs2)cc1OC`, the cell count in experiment [1] was 457. Further, the inhibition is 3.9% (inactive) in experiment [1], -60.6% (inactive) in experiment [3], -2.48% (inactive) in experiment [7] and 21.6% (inactive) in experiment [8]. Besides, the inhibition of aggregation in experiment [2] was -1.2% (inactive). Further, the figures for the nuclei count in experiment [2] and in experiment [3] were 112% and 111%, respectively. The fluorescence slope in experiment [4] was -0.458 (inactive). Also, the NADPH fluorescence slope in experiment [5] is -3e-05 (inactive). Besides, the slope in experiment [6] is 0.00675 (inactive).

Regarding `O=C(NCC1CCCO1)C1CCN(S(=O)(=O)c2cccc3cccnc23)CC1` (centres undefined), in experiment [1], the cell count was determined as 651. For the same compound, the inhibition in experiment [1] was -5% (inactive); in experiment [3], -63.2% (inactive); in experiment [7], 10.7% (inactive); in experiment [8], 25.3% (inactive). In addition, the inhibition of aggregation in experiment [2] is 6.8% (inactive). Further, the nuclei count turned out to be 104% in experiment [2] and 114% in experiment [3]. The fluorescence slope in experiment [4] was -0.516 (inactive). The NADPH fluorescence slope in experiment [5] was 1.4e-05 (inactive). Besides, in experiment [6], the slope is 0.00614 (inactive).

Take `Cc1nc(NCc2ccc3c(c2)OCO3)c2oc3ccccc3c2n1`: the cell count in experiment [1] came to 292. In addition, the inhibition in experiment [1] is 12.8% (inactive); in experiment [3], 44.7% (inactive); in experiment [7] it was 4.64% (inactive); in experiment [8] it was -12% (inactive). The inhibition of aggregation in experiment [2] is -3.5% (inactive). For the same compound, the nuclei count in experiment [2] came out at 105%; in experiment [3], 101%. Besides, the fluorescence slope in experiment [4] was -0.516 (inactive). Besides, in experiment [5], the NADPH fluorescence slope was 2.5e-05 (inactive). In experiment [6], the slope was 0.00488 (inactive).

Regarding `COc1ccc(-c2noc(-c3ccccc3C(=O)Nc3cccnc3)n2)cc1OC`, the cell count in experiment [1] is 395. Besides, the inhibition in experiment [1] is -5.7% (inactive); in experiment [3], -57.8% (inactive); in experiment [7], 1.54% (inactive); in experiment [8], 0.376% (inactive). Further, the inhibition of aggregation in experiment [2] is -13.9% (inactive). Moreover, the nuclei count in experiment [2] stood at 103%; in experiment [3], 115%. In addition, in experiment [4], the fluorescence slope is -0.458 (inactive). Also, the NADPH fluorescence slope in experiment [5] was -3.1e-05 (inactive). Moreover, the slope in experiment [6] was 0.00579 (inactive).

In the case of `Cc1ccc(Nc2nc(CSc3nnc(-c4cccs4)o3)cs2)cc1`, the cell count in experiment [1] worked out at 444. The inhibition was -0.2% (inactive) in experiment [1], 16.3% (inactive) in experiment [3], -22% (inactive) in experiment [7] and -60.6% (inactive) in experiment [8]. The inhibition of aggregation in experiment [2] is 31.6% (inactive). Moreover, the nuclei count was 110% in experiment [2] and 113% in experiment [3]. Further, the fluorescence slope in experiment [4] is -0.408 (inactive). The NADPH fluorescence slope in experiment [5] is -1.4e-05 (inactive). The slope in experiment [6] was 0.00487 (inactive).

With `O=C(CN1CCC(c2nc3ccccc3s2)CC1)NCc1cccs1`, in experiment [1], the cell count is 699. In addition, the inhibition was -1% (inactive) in experiment [1], -4.6% (inactive) in experiment [3], -1.46% (inactive) in experiment [7] and -58.5% (inactive) in experiment [8]. In addition, the inhibition of aggregation in experiment [2] is 12.8% (inactive). In addition, the nuclei count in experiment [2] was found to be 87.9%; in experiment [3] it was 103%. In experiment [4], the fluorescence slope was -0.604 (inactive). Moreover, the NADPH fluorescence slope in experiment [5] was -3.9e-05 (inactive). In addition, in experiment [6], the slope is 0.00309 (inactive).

As to `CC(C)OC(=O)CN1C(=O)C(C)(C)Oc2ccc(C(=O)NC3CC3)cc21`, the cell count in experiment [1] turned out to be 537. Further, the inhibition in experiment [1] is -6.7% (inactive); in experiment [3], -11.5% (inactive); in experiment [7], 14.5% (inactive); in experiment [8] it was 17.5% (inactive). The inhibition of aggregation in experiment [2] was 18% (inactive). Also, the nuclei count in experiment [2] came to 104%; in experiment [3] it was 102%. Moreover, the fluorescence slope in experiment [4] was -0.496 (inactive). Moreover, the NADPH fluorescence slope in experiment [5] was -7.2e-05 (inactive). Also, the slope in experiment [6] is 0.00477 (inactive).

In the case of `O=C(OCC(=O)N1CCCCCC1)c1cccs1`, the cell count in experiment [1] came to 295. Further, the inhibition is 7.1% (inactive) in experiment [1], 4.3% (inactive) in experiment [3], -20.1% (inactive) in experiment [7] and -75.3% (inactive) in experiment [8]. Also, the inhibition of aggregation in experiment [2] is 3.3% (inactive). Further, the nuclei count in experiment [2] is 103%; in experiment [3], 107%. Besides, the fluorescence slope in experiment [4] was -0.53 (inactive). Besides, the NADPH fluorescence slope in experiment [5] was -5.7e-05 (inactive). For the same compound, the slope in experiment [6] is 0.00485 (inactive).

Consider `Cc1ccc(S(=O)(=O)C(C#N)c2nc3ccccc3nc2N2CCCCC2)cc1` (centres undefined), for which the cell count in experiment [1] is 273. Also, the inhibition in experiment [1] was 10.9% (inactive); in experiment [3] it was -0.3% (inactive); in experiment [7], 11.2% (inactive); in experiment [8] it was 22.6% (inactive). Moreover, in experiment [2], the inhibition of aggregation is 8.3% (inactive). Moreover, the nuclei count in experiment [2] stood at 98.6%; in experiment [3] it was 103%. Moreover, the fluorescence slope in experiment [4] is -0.364 (inactive). Further, the NADPH fluorescence slope in experiment [5] is 2e-06 (inactive). Further, in experiment [6], the slope was 0.00764 (inactive).
